Laboratory results published in ChEMBL document CHEMBL4808148, “HDAC6 screening dataset using tau-based substrate in an enzymatic assay yields selective inhibitors and activators” (2021).
Several values for one entry are separate records, joined by “and”; a condition that tells them apart may be missing. Equal values may be shown once. About 150 (2.7%) of roughly 5,600 compounds showed an effect of 50% or more. Shown is part of a subset that was picked to be rich in strong results.

The compounds below were run against T1, Protein deacetylase HDAC6 (Homo sapiens) (UniProt Q9UBN7). Conditions: at 10 µM.
T1 sequence (whole entry): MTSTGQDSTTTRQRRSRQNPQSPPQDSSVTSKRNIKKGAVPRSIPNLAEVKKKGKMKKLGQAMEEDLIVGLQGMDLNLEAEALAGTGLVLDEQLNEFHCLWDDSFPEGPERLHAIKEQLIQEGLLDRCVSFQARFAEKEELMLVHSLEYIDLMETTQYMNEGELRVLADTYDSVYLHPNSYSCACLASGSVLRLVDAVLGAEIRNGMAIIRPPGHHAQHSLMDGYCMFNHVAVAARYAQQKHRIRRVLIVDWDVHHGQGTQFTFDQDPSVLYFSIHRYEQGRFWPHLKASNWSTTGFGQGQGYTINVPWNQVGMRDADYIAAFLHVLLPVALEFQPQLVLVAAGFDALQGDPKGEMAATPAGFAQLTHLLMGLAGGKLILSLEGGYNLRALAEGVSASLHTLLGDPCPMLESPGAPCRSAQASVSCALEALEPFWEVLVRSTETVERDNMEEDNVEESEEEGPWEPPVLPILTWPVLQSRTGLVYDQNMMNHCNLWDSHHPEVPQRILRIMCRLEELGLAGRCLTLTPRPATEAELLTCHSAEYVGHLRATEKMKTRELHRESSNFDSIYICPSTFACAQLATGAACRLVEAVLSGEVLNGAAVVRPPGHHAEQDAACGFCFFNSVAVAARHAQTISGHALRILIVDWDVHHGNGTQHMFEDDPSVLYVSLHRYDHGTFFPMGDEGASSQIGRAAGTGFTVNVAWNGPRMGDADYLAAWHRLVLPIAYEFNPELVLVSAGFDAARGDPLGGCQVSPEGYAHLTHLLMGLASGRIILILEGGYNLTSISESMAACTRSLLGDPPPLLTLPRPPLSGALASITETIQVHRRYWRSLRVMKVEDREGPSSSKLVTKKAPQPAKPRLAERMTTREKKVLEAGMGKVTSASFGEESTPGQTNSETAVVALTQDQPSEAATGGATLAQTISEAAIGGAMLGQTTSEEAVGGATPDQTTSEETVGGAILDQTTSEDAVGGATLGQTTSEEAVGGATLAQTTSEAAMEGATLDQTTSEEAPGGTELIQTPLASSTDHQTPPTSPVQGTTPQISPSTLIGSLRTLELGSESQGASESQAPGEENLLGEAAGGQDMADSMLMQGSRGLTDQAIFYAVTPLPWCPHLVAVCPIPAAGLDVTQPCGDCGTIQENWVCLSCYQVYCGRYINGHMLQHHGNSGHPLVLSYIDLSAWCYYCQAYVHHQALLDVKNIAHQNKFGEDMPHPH

| Structure (SMILES) | inhibition |
| --- | --- |
| O=C(NCC1CN(c2ccc(N3CCOCC3=O)cc2)C(=O)O1)c1ccc(Cl)s1 (stereo not given) | 2.41% |
| CCN(CCNC(=O)Nc1ccccc1Br)c1cccc(C)c1 | -8.23% |
| CCCn1c(=O)[nH]c2nc(-c3ccc(S(=O)(=O)O)cc3)[nH]c2c1=O | 1.08% |
| Cc1ccnc(NS(=O)(=O)c2ccc(N)cc2)n1 | -3.6% |
| O=C(/C=C/c1ccc(O)c2c1[C@@H](C(=O)O[C@H](Cc1ccc(O)c(O)c1)C(=O)O)[C@H](c1ccc(O)c(O)c1)O2)O[C@H](Cc1ccc(O)c(O)c1)C(=O)O | 3.93% |
| CC(C)NCC(O)COc1ccc(CC(N)=O)cc1 (stereo not given) | 8.69% and 11.7% |
| CC(C)Cc1ccc([C@@H](C)C(=O)NS(C)(=O)=O)cc1 | -2.75% |
| O=C(O)Cc1cc2ccccc2nc1C(=O)O | 6.45% |
| CC[N+](CC)(CC)CCOc1ccc(/C=C/c2ccccc2)cc1 | -3.25% |
| CC(C)n1nccc1-c1ncccc1COc1cccc(O)c1C=O | 0.21% |
| COc1ccc(Cl)c(Nc2nc3ccccc3nc2NS(=O)(=O)c2cccc(NC(=O)C(C)(C)N)c2)c1 | -9.43% |
| COc1ccc(Cl)cc1[C@]1(F)C(=O)Nc2cc(C(F)(F)F)ccc21 | -2.57% |
| CC(=O)N[C@H](Cc1c[nH]c2ccccc12)C(=O)OCc1cc(C(F)(F)F)cc(C(F)(F)F)c1 | -8.38% |
| Fc1ccc(-c2nc(-c3c(F)cccc3F)[nH]c2-c2ccncc2)cc1 | -5.55% |
| CC/C(=C(\c1ccc(OCCN(C)C)cc1)c1cccc(O)c1)c1ccccc1 | -4.47% |
| Nc1nc(N)c2nc(-c3ccccc3)c(N)nc2n1 | 22% |
| CNc1cc(OC)c(C(=O)N[C@@H]2CCN(Cc3ccccc3)[C@@H]2C)cc1Cl.CNc1cc(OC)c(C(=O)N[C@H]2CCN(Cc3ccccc3)[C@H]2C)cc1Cl | 7.84% |
| N[C@H](Cc1c[nH]cn1)C(=O)O | 5.27% |
| O=C(Nc1ccc([N+](=O)[O-])cc1Cl)c1cc(Cl)ccc1O | 97% |
| N=C(N)NCCC[C@H](N)C(=O)NCC(=O)N[C@@H](CC(=O)O)C(=O)N[C@@H](CO)C(=O)O | 5.37% |
| NS(=O)(=O)c1ccc(S(=O)(=O)Nc2cccc3c(Cl)c[nH]c23)cc1 | 79.5% |
| Cc1cc(SCc2sc(-c3ccc(C(F)(F)F)cc3)nc2C)ccc1OCC(=O)O | 3.31% |
| O=C(O)CCc1c(C(=O)O)[nH]c2cc(Cl)cc(Cl)c12 | 4% |
| O=S(=O)(OC[C@H]1O[C@@](COS(=O)(=O)[O][Al]([OH])[OH])(O[C@H]2O[C@H](COS(=O)(=O)[O][Al]([OH])[OH])[C@@H](OS(=O)(=O)[O][Al]([OH])[OH])[C@H](OS(=O)(=O)[O][Al]([OH])[OH])[C@H]2OS(=O)(=O)[O][Al]([OH])[OH])[C@@H](OS(=O)(=O)[O][Al]([OH])[OH])[C@@H]1OS(=O)(=O)[O][Al]([OH])[OH])[O][Al]([OH])[OH] | -5.96% |

| Structure (SMILES) | inhibition |
| --- | --- |
| O=C(O)c1cc2ccccc2s1 | -8.12% |
| CCOc1cccc(NC(=O)c2ccc(N3CCCC3)c(C(F)(F)F)c2)c1 | 0.15% |
| CCc1ccc(/C=C2/SC(=S)NC2=O)cc1 | 16.7% |
| O=C(O)c1cnn(-c2nc3cc(OC(F)(F)F)c(Cl)cc3[nH]2)c1 | 95.9% |
| COCCOCCOc1ccc(C2=N[C@@](C)(C(=O)O)CS2)c(O)c1 | -6.58% |
| O=C(O)Cc1cccc2c(=O)cc(-c3ccccc3)oc12 | 2.51% |
| COc1cc(C(=O)NC2CCCNC2)cc(OC)c1OC (stereo not given) | -2.46% |
| O=c1oc2cc(O)ccc2s1 | -3.98% |
| CS(=O)(=O)Nc1ccc2oc3c(OC(F)F)ccc(C(=O)Nc4c(Cl)cncc4Cl)c3c2c1 | -3.43% |
| CC(=O)Nc1ccc(C(=O)O)cc1 | -3.9% |
| Cc1ccc(C)c(OCCCC(C)(C)C(=O)O)c1 | 4.07% |
| CCCCCCCCCCCCCCCCNc1ccc(C(=O)O)cc1 | 2.63% |
| CCC(CC)Nc1nc(C)c(-c2ccc(OC(F)(F)F)cc2OC)nc1OC | -3.03% |
| O=C(CCCCCN1C(=O)c2cccc3cccc(c23)C1=O)NO | 98.7% |
| CNC(=O)c1ccccc1Sc1ccc2c(/C=C/c3ccccn3)n[nH]c2c1 | 98.1% |
| Cc1ccc(C(=O)Cn2c3c(sc2=N)CCCC3)cc1 | 85.8% |
| CN(C)c1ccc(C(=C2C=CC(=[N+](C)C)C=C2)c2ccc(N(C)C)cc2)cc1 | 59.7% |
| O=C(O)Cc1nn(Cc2nc3cc(C(F)(F)F)ccc3s2)c(=O)c2ccccc12 | -1.1% |
| Cc1[nH]nc(C(F)(F)F)c1Cc1sc2c(c1C(=O)N1C[C@](C)(O)CO1)c(=O)n(C)c(=O)n2C(C)C | 7.6% |
| O=C1S/C(=C\c2ccc(OCc3cccc(B(O)O)c3)cc2)C(=O)N1Cc1ccc(F)cc1 | 8.15% |
| CC(=O)OC1C[C@H]2C(C)(C)C(=O)C=C[C@]2(C)[C@H]2CC[C@@]3(C)[C@H](c4ccoc4)OC(=O)[C@H]4O[C@]43[C@]12C (stereo not given in full) | -9.28% |
| Cc1ccc(OCCSc2ncccn2)c(Br)c1 | 77.5% |
| Cc1cc(C)cc(NC(=O)Nc2ccc(OS(N)(=O)=O)cc2)c1 | 76.1% |
| NCc1ccc(S(N)(=O)=O)cc1 | 0.53% |

| Structure (SMILES) | inhibition |
| --- | --- |
| O=C(O)c1cc(N2N=C(C(F)(F)F)/C(=C/c3ccc(-c4ccccc4)o3)C2=O)ccc1Cl | -1.26% |
| O=C(CCCCCCNC(=O)c1cnc(N(c2ccccc2)c2ccccc2)nc1)NO | 97.5% |
| CNCCCC1(c2ccccc2)OC(C)(C)c2ccccc21 (stereo not given) | -1.2% |
| OC(c1ccc(-c2ccc(CN3CCN(Cc4ccncc4)CC3)cc2)c(F)c1)(C(F)(F)F)C(F)(F)F | -2.34% |
| c1ccc(N2CCN(Cc3nc4ccccc4[nH]3)CC2)nc1 | 1.74% |
| COc1ccc(O)cc1 | 1.74% |
| C[C@H](NC(=O)Cc1cc(F)cc(F)c1)C(=O)N[C@H](C(=O)OC(C)(C)C)c1ccccc1 | -6.8% |
| Cc1ccc2[nH]c(=O)c(C3=NN(C(=O)CCC(=O)O)C(c4ccc(Br)cc4)C3)c(-c3ccccc3)c2c1 (stereo not given) | -0.13% |
| CC(C(=O)O)c1cccc(C(=O)c2ccccc2)c1 (stereo not given) | 4.07% |
| N#Cc1ccc(-c2ccc(S(=O)(=O)Nc3cccc(N)n3)cc2)cc1 | 2.23% |
| CC(=O)c1ccc2c(c1)[C@@H]1C=CC[C@@H]1[C@H](c1cc3c(cc1Br)OCO3)N2 | -3.37% |
| CCCCC1OC(=O)c2ccccc21 (stereo not given) | 4.45% |
| COc1ccc(-c2cc(=O)c3c(O)c(OC)c(O)cc3o2)cc1OC | 58.5% |
| CC(C)[C@@H](N)C(=O)O | 1.7% |
| COc1ccc2[nH]c(SCc3ncc(C)c(OC)c3C)nc2c1 | 7.26% |
| N#C/C(=C\c1ccc(O)c(O)c1)C(=O)Nc1ccccc1 | 93.8% |
| O=c1c(O)c(-c2cc(O)c(O)c(O)c2)oc2cc(O)cc(O)c12 | 6.61% |
| CC(=O)N[C@H]1[C@H]([C@H](O)[C@H](O)CO)O[C@](O)(C(=O)O)C[C@@H]1O | -7.16% |
| CCCCOC(=O)c1cc2c(cn1)[nH]c1ccccc12 | 36% |
| Clc1cccc(C(c2ccc3[nH]cnc3c2)n2ccnc2)c1 (stereo not given) | 0.23% |
| N#C/C(=C\c1cccn1S(=O)(=O)c1cccc([N+](=O)[O-])c1)S(=O)(=O)c1ccc(F)cc1 | 6.35% |
| Cc1cccc(C#Cc2ccccc2)n1 | 94.7% |
| Cc1ccc(NC2=CC(=O)c3sc(C)nc3C2=O)cc1 | 58.6% |
| O=C(NC1CCC1)c1ccc(C#Cc2cccc(F)c2)nc1 | 24.9% |

| Structure (SMILES) | inhibition |
| --- | --- |
| CCCC(=O)N1CCCN(c2nc(N)c3cc(OC)c(OC)cc3n2)CC1 | 15.5% |
| Cc1cc(/C(=C\Nc2ccc(Cl)cc2)C(=O)Nc2ccc(Cl)cc2)on1 | -2.63% |
| N#C/C(=C\c1ccc(O)c(O)c1)C(=O)NCc1ccccc1 | 54.9% |
| COc1cc(/C=C/c2ccc(OC)cc2OC)cc(OC)c1 | 19.4% |
| NC1(C(=O)N[C@@H](CCO)c2ccc(Cl)cc2)CCN(c2nc[nH]c3nccc2-3)CC1 | 5% |
| COc1cc(Br)c(S(=O)(=O)Nc2ccc(C(F)(F)F)c(O[C@@H]3CCN(C)C3)c2)cc1OC | -1.99% |
| CNC(=O)c1c(C)oc2cc(Oc3ncnc4cc(OC)c(OC)cc34)ccc12 | 14.7% |
| CCn1c(=O)c(-c2ccc(Cl)cc2Cl)cc2cnc(Nc3ccc(N4CCNCC4)c(F)c3)nc21 | -3.08% |
| COc1cc(C(=O)N(CCC2CCCN2C)C/C(C)=C/c2ccccc2F)cc(OC)c1OC (stereo not given) | -2.86% |
| COc1ccc(C2C(=O)c3ccccc3C2=O)cc1 | 97.2% |
| Oc1cccc(O)c1 | 5.02% |
| Cc1cc(C)c(N(Cc2ccccc2)S(=O)(=O)c2ccc(OCCNC(=O)c3cc4ccccc4o3)cc2)c(C(=O)NO)c1 | -0.11% |
| Cn1ccc2cc3c(cc21)CCN3C(=O)Nc1cccnc1 | 69.4% |
| CC(C)(C)c1cc(C(=O)/C(C#N)=N/Nc2cccc(Cl)c2)no1 | 7.67% |
| CC[C@@H](Nc1c(Nc2cccc(C(=O)N(C)C)c2O)c(=O)c1=O)c1ccc(C)o1 | -5.03% |
| Nc1nc(N)c2nc(-c3cccc(O)c3)cnc2n1 | 66.2% |
| CC(C)C(=O)c1ccc(O)c(O)c1 | 0.03% |
| COc1ccc(S(=O)(=O)Nc2cc(Cl)cc(Cl)c2OC)cc1N1CCNCC1 | -0.38% |
| O=C(Nc1cc2cc[nH]c2cn1)c1ccccc1 | 97.7% |
| FC(F)(F)c1ccc(Nc2ncnc3cc(-c4ncccc4C(F)(F)F)ccc23)cc1 | 6.46% |
| COc1ccc(Cl)cc1C(=O)NCCc1ccc(C(=O)O)cc1 | -2.67% |
| FC(F)(F)c1cc(NC(=S)Nc2ccc(Br)cc2-c2nnn[nH]2)cc(C(F)(F)F)c1 | 67.5% |
| CSc1cc2c(cc1C(F)(F)F)N(C(=O)Nc1cccnc1)CC2 | 1.32% |
